Data on 86 sequences can be found in the supplement of paper PMC4166925.

± gives the standard deviation of the averaged measurements. Over roughly 33,000 sequences, “E-score (dimensionless, -0.5 to 0.5)” has its median near -0.049; the highest 2% begin near 0.37. The sample holds the highest values, similar sequences and a random draw of the others, so the mix is not that of the screen.

In this assay the test system is T1, PmTbr T-box DNA-binding domain (GST fusion).
T1 sequence: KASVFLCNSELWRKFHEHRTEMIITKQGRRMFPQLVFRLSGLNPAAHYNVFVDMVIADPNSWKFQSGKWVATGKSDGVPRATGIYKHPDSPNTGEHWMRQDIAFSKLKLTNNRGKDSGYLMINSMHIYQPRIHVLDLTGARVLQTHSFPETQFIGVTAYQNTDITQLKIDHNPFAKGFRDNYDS
The assay is described as follows: PBM E-score of 8-mer (E-score (dimensionless, -0.5 to 0.5)); Tbr is Tbrain of the sea star Patiria miniata (Pm) or the sea urchin Strongylocentrotus purpuratus (Sp); higher = stronger binding preference. The settings on record: the construct has about 5 more residues each side. The essentials: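 Expression of GST-fused Tbr T-box DNA-binding domains, each holding the full T-box plus roughly five flanking residues, was carried out in BL21 E. coli at 20 °C, with purification by glutathione affinity chromatography. Universal Agilent arrays made double-stranded by primer extension were incubated with the protein at 200 nM in PBS (pH 7.5), then scanned and quantified. All ungapped 8-mers were scored from probe intensities, and each received an enrichment E-score from the Universal PBM Analysis Suite, averaged over duplicate arrays.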
Turning to ATGTCGCA, the “PBM E-score of 8-mer” value is 0.254 ± 0.049.

Regarding AAGAGGTG, the “PBM E-score of 8-mer” value worked out at 0.4261 ± 0.00096.

For the sequence CTTCACGC, the “PBM E-score of 8-mer” value is 0.356 ± 0.04.

As to CAGAGGTC, the “PBM E-score of 8-mer” value came out at -0.0549 ± 0.0023.

For AGCTAACG, the “PBM E-score of 8-mer” value is 0.157 ± 0.031.

With GCCGCTGA, the “PBM E-score of 8-mer” value is -0.113 ± 0.074.

Consider CATTAAGG, for which the “PBM E-score of 8-mer” value came out at -0.136 ± 0.13.

Regarding GACAGGCA, the “PBM E-score of 8-mer” value came to -0.0532 ± 0.041.

As for CCGTGTGA, the “PBM E-score of 8-mer” value was 0.335 ± 0.015.

Regarding AATTCATC, the “PBM E-score of 8-mer” value is -0.0277 ± 0.0079.

Take CGTGTCGA: the “PBM E-score of 8-mer” value was 0.288 ± 0.052.

For the sequence AATCGCGA, the “PBM E-score of 8-mer” value turned out to be 0.3771 ± 0.0028.

Take CAGCACAG: the “PBM E-score of 8-mer” value is -0.0973 ± 0.029.

As to CCTTGCGA, the “PBM E-score of 8-mer” value was 0.243 ± 0.012.

With AGTTCTTC, the “PBM E-score of 8-mer” value was -0.293 ± 0.02.

Regarding CTTTTCTA, the “PBM E-score of 8-mer” value amounted to 0.0811 ± 0.085.

TCAAATCA: the “PBM E-score of 8-mer” value came to -0.159 ± 0.042.

Take ACACCCCT: the “PBM E-score of 8-mer” value amounted to 0.4 ± 0.027.

As to CACACCCG, the “PBM E-score of 8-mer” value came to 0.426 ± 0.019.

Consider GAAGGTCC, for which the “PBM E-score of 8-mer” value came out at -0.1794 ± 0.0013.

Regarding AACACTTG, the “PBM E-score of 8-mer” value was 0.408 ± 0.0044.

Regarding AGTGTGAA, the “PBM E-score of 8-mer” value was 0.48836 ± 0.00035.

Regarding AGTAACAC, the “PBM E-score of 8-mer” value was 0.393 ± 0.025.

As for CTGTGGAC, the “PBM E-score of 8-mer” value is -0.104 ± 0.0043.

As to AAGGTGGC, the “PBM E-score of 8-mer” value amounted to 0.383 ± 0.021.

Take AGCAGAAC: the “PBM E-score of 8-mer” value is -0.287 ± 0.013.

Take CCATCAGG: the “PBM E-score of 8-mer” value stood at 0.0307 ± 0.054.

With AGGCGTCG, the “PBM E-score of 8-mer” value was 0.353 ± 0.029.

As to AACACTAG, the “PBM E-score of 8-mer” value turned out to be 0.275 ± 0.056.

For the sequence ACGCCTGG, the “PBM E-score of 8-mer” value was found to be 0.236 ± 0.015.

For ATGTGAGC, the “PBM E-score of 8-mer” value is 0.0849 ± 0.0062.

In the case of GTCAACAC, the “PBM E-score of 8-mer” value was 0.427 ± 0.012.

As for GGTTAACA, the “PBM E-score of 8-mer” value was 0.255 ± 0.026.

On to AATGTCAC, for which the “PBM E-score of 8-mer” value was determined as 0.329 ± 0.034.

On to ATGTTGGA, for which the “PBM E-score of 8-mer” value is -0.0683 ± 0.0083.

As for CATTCTTA, the “PBM E-score of 8-mer” value was -0.235 ± 0.007.

AGACCTCT: the “PBM E-score of 8-mer” value was -0.301 ± 0.015.

Regarding GATACAGA, the “PBM E-score of 8-mer” value is -0.189 ± 0.0045.

Take ACCAAGTA: the “PBM E-score of 8-mer” value was 0.0125 ± 0.031.

In the case of CACATCAG, the “PBM E-score of 8-mer” value was 0.162 ± 0.035.

In the case of ATCAAGCC, the “PBM E-score of 8-mer” value is -0.0171 ± 0.049.

For CGGGCCCG, the “PBM E-score of 8-mer” value amounted to 0.108 ± 0.013.

Turning to CCGCGCGA, the “PBM E-score of 8-mer” value was found to be 0.226 ± 0.0095.

As for CGAGCAAA, the “PBM E-score of 8-mer” value was -0.0522 ± 0.042.

For the sequence AAGGTTTG, the “PBM E-score of 8-mer” value was -0.16 ± 0.015.

GAAGGTGC: the “PBM E-score of 8-mer” value worked out at 0.439 ± 0.012.

For the sequence TATGTCAA, the “PBM E-score of 8-mer” value was determined as 0.0912 ± 0.063.

On to ATGTAGAC, for which the “PBM E-score of 8-mer” value is -0.237 ± 0.043.

As for AACGCCTC, the “PBM E-score of 8-mer” value is 0.362 ± 0.007.

Regarding GACCTCCC, the “PBM E-score of 8-mer” value was -0.178 ± 0.0044.

Consider AACCAGCA, for which the “PBM E-score of 8-mer” value worked out at -0.18 ± 0.047.

With GATTCAGA, the “PBM E-score of 8-mer” value is -0.206 ± 0.0085.

Take ATTCGCGA: the “PBM E-score of 8-mer” value came out at 0.389 ± 0.0025.

In the case of AGTTGACC, the “PBM E-score of 8-mer” value amounted to -0.231 ± 0.009.

With ACACCCCA, the “PBM E-score of 8-mer” value is 0.382 ± 0.015.

For TGACCTAA, the “PBM E-score of 8-mer” value was -0.228 ± 0.013.

As to CTGACATC, the “PBM E-score of 8-mer” value was -0.0976 ± 0.035.

With CAAGCATG, the “PBM E-score of 8-mer” value is -0.0451 ± 0.032.

In the case of AAGAATCG, the “PBM E-score of 8-mer” value is -0.0615 ± 0.066.

Regarding CGTACCCC, the “PBM E-score of 8-mer” value was -0.186 ± 0.063.

Turning to ATGTTGAA, the “PBM E-score of 8-mer” value turned out to be -0.107 ± 0.017.

With CGAGGTGC, the “PBM E-score of 8-mer” value stood at 0.457 ± 0.01.

As to GAAGTTAA, the “PBM E-score of 8-mer” value was found to be 0.0494 ± 0.064.

Consider ACTGAAAC, for which the “PBM E-score of 8-mer” value worked out at -0.0158 ± 0.016.

With ATCGAACA, the “PBM E-score of 8-mer” value is -0.0797 ± 0.051.

As to GATGAAGA, the “PBM E-score of 8-mer” value was -0.134 ± 0.051.

With ATGTCAAG, the “PBM E-score of 8-mer” value turned out to be -0.0802 ± 0.059.

Regarding AGGAGGTG, the “PBM E-score of 8-mer” value was 0.428 ± 0.0078.

Regarding TGCGAACA, the “PBM E-score of 8-mer” value is 0.396 ± 0.0075.

Consider CGCGACAG, for which the “PBM E-score of 8-mer” value is 0.308 ± 0.014.

As for AGTGCGAC, the “PBM E-score of 8-mer” value was 0.37 ± 0.012.

GGTGAGAC: the “PBM E-score of 8-mer” value was determined as 0.3824 ± 0.0024.

Regarding CGACACCG, the “PBM E-score of 8-mer” value is 0.273 ± 0.033.

In the case of AGGTCACA, the “PBM E-score of 8-mer” value is 0.27 ± 0.017.

On to AAAGTGTC, for which the “PBM E-score of 8-mer” value was determined as 0.4215 ± 0.0027.

CCTCCACA: the “PBM E-score of 8-mer” value was 0.233 ± 0.021.

Consider GATATCTA, for which the “PBM E-score of 8-mer” value came to -0.117 ± 0.025.

Regarding AGGTGGGC, the “PBM E-score of 8-mer” value is -0.0782 ± 0.065.

For the sequence AAAGGTAA, the “PBM E-score of 8-mer” value was -0.21 ± 0.041.

On to GCGTGCGA, for which the “PBM E-score of 8-mer” value was 0.285 ± 0.02.

For ACCACACC, the “PBM E-score of 8-mer” value was 0.361 ± 0.023.

As for AGAAGGTG, the “PBM E-score of 8-mer” value is 0.403 ± 0.0068.

With AAAGGTAT, the “PBM E-score of 8-mer” value came out at -0.0701 ± 0.061.

For GCAGACAA, the “PBM E-score of 8-mer” value came to -0.0224 ± 0.054.

With ACACCTGG, the “PBM E-score of 8-mer” value came out at 0.466 ± 0.0053.

Take GGTGCGAA: the “PBM E-score of 8-mer” value worked out at 0.48957 ± 0.00016.
